Hits are enriched below; roughly 13% of the tested compounds scored in any of these assays.
A350 autofl – compound fluoresces in the Alexa 350 spectral region | max dye-equivalent concentration, M | Compound autofluorescence, 340/450 nm, Alexa 350 dye-equivalents; active compounds read high | 59,000 tested, 11% active | AID 590; in the data active = max dye-equivalent concentration above about 10 nM; inconclusive = mostly about 1.1 nM to 9.6 nM
4MU fluor – compound fluoresces in the 4-MU spectral region; compound autofluorescence, 340/450 nm, 4-MU equivalents; active compounds read high; max dye-equivalent concentration, M; 59,000 tested, 11% active; AID 589; in the data active = max dye-equivalent concentration above about 10 nM; inconclusive = mostly about 1.1 nM to 9.6 nM
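Intrinsic fluorescence at 340/450 nm (ex/em) was read after 15 min at room temperature in pH 8.0, 100 mM Tris. Each compound concentration expressed as 4-MU-equivalent concentration from a six-point 4-MU standard series on each plate.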
HADH2 inhib – inhibitors of human HADH2 dehydrogenase; recombinant HADH2, NADH fluorescence, beta-hydroxybutyryl-CoA; Potency, µM (titrated, usually from 57.1 µM), hits mostly inhibitors; 73,000 tested, 3.4% active; AID 886; also: nearly all actives have a fitted effect of over 60% in size
Target sequence (Q99714 whole entry, looked up, one chain of several): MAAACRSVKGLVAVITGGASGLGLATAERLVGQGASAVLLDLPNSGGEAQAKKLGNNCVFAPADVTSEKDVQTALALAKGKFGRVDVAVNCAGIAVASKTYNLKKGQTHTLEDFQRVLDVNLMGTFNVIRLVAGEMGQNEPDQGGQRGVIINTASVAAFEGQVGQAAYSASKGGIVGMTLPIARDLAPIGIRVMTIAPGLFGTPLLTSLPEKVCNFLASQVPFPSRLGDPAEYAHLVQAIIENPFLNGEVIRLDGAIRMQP
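Buffer 100 mM Tris-HCl pH 9.0/0.01% Tween-20; HADH2 20 nM; NAD+ 1 mM; beta-hydroxybutyryl-CoA 90 uM (all final). 15 min cpd preincubation, RT.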
AID923 – qHTS Assay for Allosteric/Competitive Inhibitors of Caspase-1: Spectroscopic Profiling in AFC Spectral Region; Potency, µM (highest dose often 57.5 µM), usual class: activators; compound fluorescence, AFC spectral region (405/520 nm); 75,000 tested, 1.1% active
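Compound autofluorescence profiled at 405 nm ex/520 nm em during kinetic caspase 1 run (50 nM enzyme, 5 uM Ac-WEHD-AFC, HEPES pH 7.5, 10 mM DTT). Titration up to 57 uM; baseline from regression intercept, normalized to AFC standard curve.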
HSD17B inhib – HSD17B dehydrogenase inhibition; Potency, µM (doses to about 57.1 µM), usual class: inhibitors; Q99714; 75,000 tested, 7.6% active; recombinant HSD17B10, NADH fluorescence kinetic; AID 893;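 also: the protocol describes HADH2 (HSD17B10) and not the HSD17B4 of the title; nearly all actives have a fitted effect of over 70% in size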
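His-tagged E. coli-expressed HADH2 at 20 nM in 100 mM Tris-HCl pH 9.0 with 0.01 % Tween-20, preincubated 15 min with compound at room temperature. Reaction with 1 mM NAD+ and 90 uM beta-hydroxybutyryl coenzyme A; NADH fluorescence (360/450 nm) read kinetically over 4 min, last minus first point.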
Numbers stand for hits; [ ] = another dose, or the depositor's remark. Unless noted, calls follow the shape of the dose curve; as a rule, active = well fitted curve in the direction sought with a large enough effect; inconclusive = small, poorly fitted or top-dose-only effect, or another doubt; inactive = no such curve, though single readings can be large; an effect the other way counts as inactive or inconclusive.

Screening CCCCOc1nc2ccccc2nc1C(C#N)S(=O)(=O)c1ccccc1 (stereo unspecified) returned A350 autofl 4.94e-08M, 4MU fluor 3.7e-08M, HADH2 inhib inactive, AID923 inactive and HSD17B inhib inactive.
`CS(=O)(=O)N1CCC2(CCCN(C(=O)Nc3cccc(C#N)c3)C2)CC1` gave A350 autofl inactive, 4MU fluor inactive, HADH2 inhib inactive, AID923 inactive and HSD17B inhib inactive.
Screening CN(C)S(=O)(=O)n1cnc2ccccc21 returned A350 autofl 5.01e-06M, 4MU fluor 8.11e-06M, HADH2 inhib inactive, AID923 inactive and HSD17B inhib inactive.
`Cc1cc(N2CCOCC2)nc2ccc(NC(=O)CCC(=O)N3CCCCC3)cc12` gave A350 autofl 1.5e-06M, 4MU fluor 1.6e-06M, HADH2 inhib 13µM, AID923 inactive and HSD17B inhib 16µM.
O=c1c(O)cc(C2Oc3cc(O)cc(O)c3CC2O)cc2c(C3Oc4cc(O)cc(O)c4CC3O)cc(O)c(O)c12 (stereo unspecified) was read as AID923 inactive and HSD17B inhib 7.9µM.
Screening COc1ccccc1CNCCCCCCNCCCCCCCCNCCCCCCNCc1ccccc1OC returned A350 autofl inactive, 4MU fluor inactive, HADH2 inhib inactive, AID923 inactive and HSD17B inhib inactive.
Cc1cc(N2CCN(C)CC2)nc2ccc(NC(=O)c3ccc(Br)o3)cc12 was read as A350 autofl inconclusive, 4MU fluor inconclusive, HADH2 inhib inactive, AID923 inactive and HSD17B inhib inactive.
For COc1cc(S(=O)(=O)N(C)C)ccc1F the results were A350 autofl 1.99e-08M, 4MU fluor 1.86e-08M, HADH2 inhib inactive, AID923 inactive and HSD17B inhib inactive.
Screening Cc1ccccc1Cc1c(C)nc2nc(SCC(=O)NCc3ccco3)nn2c1C returned A350 autofl inactive, 4MU fluor inactive, HADH2 inhib inactive, AID923 inactive and HSD17B inhib 32µM.
`CC(C)[C@@H](CC(=O)N[C@@H]1CCCC[C@H]1C(=O)N[C@H](CC(=O)N[C@@H](CCC(=O)O)CC(=O)O)Cc1c[nH]c2ccccc12)NC(=O)C[C@H](Cc1c[nH]c2ccccc12)NC(=O)[C@@H]1CCCC[C@H]1N` gave HADH2 inhib inactive.
Screening C[C@@H]1C[C@@H]2[C@H]3CCC4=CC(=O)C=C[C@]4(C)[C@]3(Cl)[C@@H](O)C[C@@]2(C)[C@@]1(O)C(=O)CO returned A350 autofl inactive, 4MU fluor inactive, HADH2 inhib inactive, AID923 inactive and HSD17B inhib inactive.
For CCN1CCN(c2cc(C)c3cc(NC(=O)Cc4ccc(OC)c(OC)c4)ccc3n2)CC1 the results were HADH2 inhib 25µM, AID923 inactive and HSD17B inhib 32µM.
Screening O=c1c(-c2ccccc2)nc2cncnc2n1Cc1ccccc1Cl returned A350 autofl inactive, 4MU fluor inactive, HADH2 inhib inactive, AID923 inactive and HSD17B inhib inconclusive.
N#Cc1c(N)c(C(=O)c2ccccc2)n2c1CCC2 was read as A350 autofl inactive, 4MU fluor inactive, HADH2 inhib inactive, AID923 inactive and HSD17B inhib inactive.
For Cc1cc(C)c(C)c(S(=O)(=O)NCCC(=O)O)c1C the results were HADH2 inhib inactive, AID923 inactive and HSD17B inhib inactive.
For CCOc1ccccc1-c1nc(C(N)=O)c2[nH]c(=O)n(-c3cccc(C)c3)c2n1 the results were A350 autofl 3.45e-08M, 4MU fluor 3.35e-08M, HADH2 inhib inconclusive, AID923 inactive and HSD17B inhib 25.1µM.
`Nn1c(SC/C=C/c2ccccc2)nnc1-c1ccccn1` gave A350 autofl inactive, 4MU fluor inactive, HADH2 inhib inactive, AID923 inactive and HSD17B inhib inactive.
`CCC(C)NC(=O)CCC(=O)Nc1ccc2nc(N3CCOCC3)cc(C)c2c1` (stereo unspecified) gave A350 autofl 1.5e-06M, 4MU fluor 1.5e-06M, HADH2 inhib inactive, AID923 inactive and HSD17B inhib 32µM.
Cc1cc(C)n(CCO)c(=O)n1 was read as A350 autofl 1.82e-07M, 4MU fluor 1.37e-07M, HADH2 inhib inconclusive, AID923 inactive and HSD17B inhib inactive.
`CCOC(=O)N1CCN(c2nc3ccccc3nc2C(C#N)S(=O)(=O)c2ccc(C)cc2)CC1` (stereo unspecified) gave A350 autofl 1.2e-08M, 4MU fluor 1.19e-08M, HADH2 inhib inactive, AID923 inactive and HSD17B inhib inconclusive.
`CS(=O)(=O)N1CCN(c2ccccc2NC(=O)Cc2ccc(Cl)cc2)CC1` gave A350 autofl inactive, 4MU fluor inactive, HADH2 inhib inactive, AID923 inactive and HSD17B inhib inactive.
CCOc1ccccc1NC(=O)CCC(=O)Nc1ccc2nc(N3CCN(C)CC3)cc(C)c2c1 was read as A350 autofl 2.6e-07M, 4MU fluor 2.3e-07M, HADH2 inhib inconclusive, AID923 inactive and HSD17B inhib 25µM.
`CC(C(=O)O)c1ccc(N2Cc3ccccc3C2=O)cc1` (stereo unspecified) gave AID923 inactive and HSD17B inhib inactive.
`Cc1ccc(-c2ccc(C(=O)O)[nH]2)cc1` gave A350 autofl 1.8e-08M, 4MU fluor 2e-08M, HADH2 inhib inactive, AID923 inactive and HSD17B inhib inconclusive.
Screening Cc1cccc(CNC(=O)c2ccccc2N)c1 returned A350 autofl 8.86e-08M, 4MU fluor 8.03e-08M, HADH2 inhib 25.1µM, AID923 inactive and HSD17B inhib 31.6µM.
`CN(C)c1ccc(C(=O)Nc2ccc(S(=O)(=O)NC3=NCCCCC3)cc2)cc1` gave A350 autofl 1.91e-08M, 4MU fluor 1.65e-08M, HADH2 inhib inconclusive, AID923 inactive and HSD17B inhib inconclusive.
Screening CN=C1N[C@H](c2ccccc2)N(c2ccccc2)S1 returned HADH2 inhib inconclusive, AID923 inactive and HSD17B inhib 2µM.
`Cc1ccccc1Cc1c(C)nc2c(C(=O)NCc3ccco3)cnn2c1C` gave A350 autofl 1.5e-08M, 4MU fluor 1.2e-08M, HADH2 inhib 32µM, AID923 inactive and HSD17B inhib 32µM.
O[C@@](CCN1CCCCC1)(c1ccccc1)C1CCCCC1 was read as A350 autofl inactive, 4MU fluor inactive, HADH2 inhib inactive, AID923 inactive and HSD17B inhib inactive.
Cc1cc(N2CCOCC2)nc2ccc(Cc3ccc4nc(N5CCOCC5)cc(C)c4c3)cc12 was read as A350 autofl 2.9e-08M, 4MU fluor 2.7e-08M, HADH2 inhib inactive[11.4 µM], AID923 inactive[11.5 µM] and HSD17B inhib inactive[11.4 µM].
For CCN1CCN(c2cc(C)c3cc(NC(=O)c4cnccn4)ccc3n2)CC1 the results were HADH2 inhib inactive, AID923 inactive and HSD17B inhib inactive.

Screening data: PubChem BioAssay, National Center for Advancing Translational Sciences (NCATS)
